Measurements as given in PubChem BioAssay (NCI).
Compounds without any hit were thinned out: in the full panel of roughly 83,000, 20% have a hit.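 The test compound was applied at a single concentration to cells in 96-well plates for 48 hours, and percent growth was recorded.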 Activity calls are given as the source filed them. How the source made its calls: active means growth percent below 10; inactive means the rest.

What was measured:
Test in all cases: NCI-60 one-dose screen, 48 h (100 = growth as untreated, 0 = no growth, -100 = all killed)
Conditions in all cases: 10 µM unless noted
DU-145 prostate = test system: DU-145 prostate
K-562 leukemia = test system: K-562 leukemia
MALME-3M melanoma = test system: MALME-3M melanoma
MDA-MB-231 breast = test system: MDA-MB-231 breast
RXF 393 renal = test system: RXF 393 renal
SF-268 CNS = test system: SF-268 CNS
SF-295 CNS = test system: SF-295 CNS
SF-539 CNS = test system: SF-539 CNS
UACC-257 melanoma = test system: UACC-257 melanoma
M14 melanoma = test system: M14 melanoma
HCT-15 colon = test system: HCT-15 colon
HT29 colon = test system: HT29 colon
SNB-75 CNS = test system: SNB-75 CNS
SNB-19 CNS = test system: SNB-19 CNS
U251 CNS = test system: U251 CNS
PC-3 prostate = test system: PC-3 prostate
SK-MEL-5 melanoma = test system: SK-MEL-5 melanoma
UACC-62 melanoma = test system: UACC-62 melanoma
LOX IMVI melanoma = test system: LOX IMVI melanoma
SK-MEL-28 melanoma = test system: SK-MEL-28 melanoma

Measured: growth

CC(C)(O)c1cccc(F)c1
inactive: DU-145 prostate 107% | K-562 leukemia 105% | MALME-3M melanoma 101% | MDA-MB-231 breast 89.5% | RXF 393 renal 107% | SF-268 CNS 106% | SF-295 CNS 106% | SF-539 CNS 88% | UACC-257 melanoma 108% | M14 melanoma 95.6% | HCT-15 colon 99.2% | HT29 colon 108% | SNB-75 CNS 92.3% | SNB-19 CNS 97.6% | U251 CNS 106% | PC-3 prostate 99.9% | SK-MEL-5 melanoma 103% | UACC-62 melanoma 88.7% | LOX IMVI melanoma 97.7% | SK-MEL-28 melanoma 101%

C[C@@H]1C(=O)N(C[C@H](Cc2ccccc2)N(Cc2ccccc2)Cc2ccccc2)[C@]1(Cc1ccccc1)C(=O)OC(C)(C)C
inactive: DU-145 prostate 77.6% | K-562 leukemia 51.6% | MALME-3M melanoma 88% | MDA-MB-231 breast 61.9% | RXF 393 renal 68.5% | SF-268 CNS 69.8% | SF-295 CNS 40.3% | SF-539 CNS 91% | UACC-257 melanoma 45.1% | M14 melanoma 75.4% | HCT-15 colon 70.9% | HT29 colon 46.4% | SNB-75 CNS 71.3% | SNB-19 CNS 66.9% | U251 CNS 49.2% | PC-3 prostate 27.9% | SK-MEL-5 melanoma 45.5% | UACC-62 melanoma 60.6% | LOX IMVI melanoma 62.8% | SK-MEL-28 melanoma 92%

Nc1nc(Nc2ccc(Cl)cc2)nn1S(=O)(=O)c1ccc(-c2ccc(F)cc2)cc1
inactive: DU-145 prostate 88.7% | K-562 leukemia 83.5% | MALME-3M melanoma 113% | MDA-MB-231 breast 87.8% | RXF 393 renal 92.3% | SF-268 CNS 76.3% | SF-295 CNS 99.1% | SF-539 CNS 94% | UACC-257 melanoma 107% | M14 melanoma 89.8% | HCT-15 colon 77.4% | HT29 colon 80% | SNB-75 CNS 79% | SNB-19 CNS 88.8% | U251 CNS 88.8% | PC-3 prostate 67.4% | SK-MEL-5 melanoma 98.7% | UACC-62 melanoma 72.5% | LOX IMVI melanoma 83.6% | SK-MEL-28 melanoma 94.5%

O=C(/C=C/C12c3ccccc3C(c3ccccc31)C1C(=O)N(c3ccccc3)C(=O)C12)c1ccc(Cl)cc1 (stereo not given)
inactive: DU-145 prostate 21.8% | K-562 leukemia 18.2% | SF-268 CNS 43% | UACC-257 melanoma 20.2% | M14 melanoma 30% | SNB-75 CNS 72.1% | SNB-19 CNS 39.4% | U251 CNS 19.8% | PC-3 prostate 22.3%
active: MALME-3M melanoma -32.7% | MDA-MB-231 breast -11.8% | RXF 393 renal -71.2% | SF-295 CNS 6.27% | SF-539 CNS 0.701% | HCT-15 colon -0.519% | HT29 colon 8.4% | SK-MEL-5 melanoma -55.2% | UACC-62 melanoma 5.42% | LOX IMVI melanoma -81.1% | SK-MEL-28 melanoma 4.17%

COc1cc2c(cc1OC)-c1ccc3cc4c(cc3c1N(CCN1CCCC1)C2)OCO4
inactive: DU-145 prostate 11.5% | MALME-3M melanoma 51.4% | SF-268 CNS 20.1% | UACC-257 melanoma 44.2% | M14 melanoma 17.4% | HCT-15 colon 40.6% | SK-MEL-5 melanoma 26.4% | UACC-62 melanoma 36.1% | SK-MEL-28 melanoma 77.2%
active: K-562 leukemia -3.86% | MDA-MB-231 breast -38.6% | RXF 393 renal -3.76% | SF-295 CNS 4.42% | SF-539 CNS 4.16% | HT29 colon -51.2% | SNB-75 CNS -3.1% | SNB-19 CNS -5.63% | U251 CNS -55.7% | PC-3 prostate 2.3% | LOX IMVI melanoma -79%

COc1ccc(N=c2nc3sc4cc(Cl)ccc4n3c(N)c2C#N)cc1
inactive: DU-145 prostate 105% | K-562 leukemia 98.9% | MALME-3M melanoma 77.4% | MDA-MB-231 breast 76.4% | RXF 393 renal 52% | SF-268 CNS 60.1% | SF-539 CNS 103% | UACC-257 melanoma 61.6% | M14 melanoma 70.6% | HCT-15 colon 99.5% | HT29 colon 36.1% | SNB-75 CNS 36.9% | SNB-19 CNS 82% | U251 CNS 79% | PC-3 prostate 58.5% | SK-MEL-5 melanoma 14.9% | UACC-62 melanoma 69.3% | LOX IMVI melanoma 83% | SK-MEL-28 melanoma 45.8%
active: SF-295 CNS -3.63%

CN(C)c1ccc2cc(-c3ccccc3F)c(N)nc2c1
inactive: DU-145 prostate 17.1% | K-562 leukemia 13.5% | MDA-MB-231 breast 64.7% | RXF 393 renal 19.1% | SF-268 CNS 45.1% | UACC-257 melanoma 45.7% | M14 melanoma 10.5% | HCT-15 colon 37.4% | SNB-75 CNS 11.3% | SNB-19 CNS 55.1% | U251 CNS 16.8% | PC-3 prostate 31.6% | UACC-62 melanoma 40.2% | LOX IMVI melanoma 33.4% | SK-MEL-28 melanoma 58%
active: MALME-3M melanoma -22.1% | SF-295 CNS 0.224% | SF-539 CNS -16.4% | HT29 colon 1.79% | SK-MEL-5 melanoma -18.8%

O=S(=O)(NCCNc1cc(-c2c(-c3cccc(O)c3)nc3sccn23)ccn1)c1ccc(Cl)cc1
active: SNB-75 CNS 8.44%
inactive: DU-145 prostate 67.8% | K-562 leukemia 42.5% | MALME-3M melanoma 94% | MDA-MB-231 breast 80.6% | RXF 393 renal 71.7% | SF-268 CNS 47.9% | SF-295 CNS 85% | SF-539 CNS 91.8% | UACC-257 melanoma 95.2% | M14 melanoma 68.2% | HCT-15 colon 53.2% | HT29 colon 65.7% | SNB-19 CNS 72.7% | U251 CNS 65.9% | PC-3 prostate 49.3% | SK-MEL-5 melanoma 30.7% | UACC-62 melanoma 64.8% | LOX IMVI melanoma 63.2% | SK-MEL-28 melanoma 95.7%

CCN(CC)S(=O)(=O)c1ccc(O)c(NC(=O)c2[nH]c(C)c(C(C)=O)c2CCc2ccc(Cl)cc2)c1
inactive: DU-145 prostate 68.4% | K-562 leukemia 29.8% | MALME-3M melanoma 53% | MDA-MB-231 breast 50.6% | RXF 393 renal 91.2% | SF-268 CNS 55.4% | SF-295 CNS 59.3% | SF-539 CNS 64.5% | UACC-257 melanoma 38.3% | M14 melanoma 56.8% | HCT-15 colon 42.9% | HT29 colon 101% | SNB-75 CNS 52.1% | SNB-19 CNS 47.1% | U251 CNS 31.1% | PC-3 prostate 32.8% | UACC-62 melanoma 20.2% | LOX IMVI melanoma 39.5% | SK-MEL-28 melanoma 70.9%
active: SK-MEL-5 melanoma -25%

CCN(CCO)CC(=O)c1cc(Cl)cc(Cl)c1Cl
inactive: DU-145 prostate 103% | K-562 leukemia 99.2% | MALME-3M melanoma 98.2% | MDA-MB-231 breast 103% | RXF 393 renal 93.7% | SF-268 CNS 97.5% | SF-295 CNS 97.8% | SF-539 CNS 104% | UACC-257 melanoma 102% | M14 melanoma 99.2% | HCT-15 colon 101% | HT29 colon 81.8% | SNB-75 CNS 95.3% | SNB-19 CNS 105% | U251 CNS 101% | PC-3 prostate 84% | SK-MEL-5 melanoma 105% | UACC-62 melanoma 98.3% | LOX IMVI melanoma 99.6% | SK-MEL-28 melanoma 111%

Cc1[nH]c(-c2nc3ccccc3[nH]2)c(C)c1C(=O)N1CCc2sccc2C1
inactive: DU-145 prostate 102% | K-562 leukemia 82.9% | MALME-3M melanoma 85.9% | MDA-MB-231 breast 85.9% | RXF 393 renal 101% | SF-268 CNS 97.3% | SF-295 CNS 100% | SF-539 CNS 87.5% | UACC-257 melanoma 96.9% | M14 melanoma 94.6% | HCT-15 colon 90% | HT29 colon 96% | SNB-75 CNS 78.6% | SNB-19 CNS 89.4% | U251 CNS 97.9% | PC-3 prostate 87.3% | SK-MEL-5 melanoma 88.8% | UACC-62 melanoma 87.8% | LOX IMVI melanoma 93.3% | SK-MEL-28 melanoma 94.5%

Cl.Fc1c[c-]c(-c2ccccn2)c(F)c1.[Pt].c1ccc([PH+](c2ccccc2)c2ccccc2[PH+](c2ccccc2)c2ccccc2)cc1
active: DU-145 prostate -98.9% | K-562 leukemia 0.976% | MALME-3M melanoma -83.8% | MDA-MB-231 breast -93.3% | RXF 393 renal -86.8% | SF-268 CNS -72.3% | SF-295 CNS -90.8% | SF-539 CNS -93.6% | UACC-257 melanoma -71.8% | M14 melanoma -72.5% | HCT-15 colon -83.8% | HT29 colon -63.3% | SNB-75 CNS -98.3% | SNB-19 CNS -94.9% | U251 CNS -87.8% | PC-3 prostate -86.6% | SK-MEL-5 melanoma -97.2% | UACC-62 melanoma -85.6% | LOX IMVI melanoma -92.6% | SK-MEL-28 melanoma -94.5%

N=C(N)c1ccc(-c2ccc(/C=C/c3ccccc3)s2)cc1
inactive: MALME-3M melanoma 61.2% | RXF 393 renal 39.2% | SF-268 CNS 60.7% | SF-539 CNS 17.2% | UACC-257 melanoma 105% | M14 melanoma 31.8% | SNB-75 CNS 24.3% | SNB-19 CNS 24.3% | PC-3 prostate 52.7% | SK-MEL-5 melanoma 81.3% | UACC-62 melanoma 86.2% | SK-MEL-28 melanoma 80.8%
active: DU-145 prostate 1.59% | K-562 leukemia -27.7% | MDA-MB-231 breast -51.5% | SF-295 CNS -61.7% | HCT-15 colon -54% | HT29 colon -2.42% | U251 CNS -46.6% | LOX IMVI melanoma -82.1%

C[C@H]1[C@H]2C3=CC[C@@H]4[C@@]5(C)C/C(=C/c6ccncc6)C(=O)C(C)(C)[C@@H]5CC[C@@]4(C)[C@]3(C)CC[C@@]2(C(=O)N2CCN(C)CC2)CC[C@@H]1C
inactive: DU-145 prostate 89.3% | K-562 leukemia 40.2% | MALME-3M melanoma 102% | MDA-MB-231 breast 81.4% | RXF 393 renal 83.8% | SF-268 CNS 82.4% | SF-295 CNS 87.7% | SF-539 CNS 83.2% | UACC-257 melanoma 83.6% | M14 melanoma 65.7% | HCT-15 colon 66% | HT29 colon 46.9% | SNB-75 CNS 76.3% | SNB-19 CNS 78.2% | U251 CNS 68.8% | PC-3 prostate 33.9% | SK-MEL-5 melanoma 87.7% | UACC-62 melanoma 80.2% | LOX IMVI melanoma 84.3% | SK-MEL-28 melanoma 101%
